experiment: growth of efflux-deficient E. coli DRC39 – strain DRC39, OD650, 48 h, E. coli filamentation inducers, primary screen (AID 1179);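 further: screen aims at cell division blockers that make cells filament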; settings: E. coli DRC39 delta-acrAB growth, higher = more signal, called active from +8 up or from −8 down

z-score, inactive:
COC(=O)[C@H](C)NC(=O)CCC1CC(OC(=O)NCc2cccc3ccccc23)CC2(CCCC(COC(=O)NCCc3ccccc3OC)O2)O1 (stereo not given in full) -0.0569
CO[C@@H](C(C)C)[C@@H](C)C1OC(=O)CC1O (stereo not given in full) 0.468
COc1ccc(COC(=O)NN=C2C[C@@H](O)[C@@H](O)[C@@H]3[C@@H]4C(=O)N(C[C@@H]5CCCO5)C(=O)[C@@H]4CC[C@H]23)cc1 0.0875
COC(=O)[C@H](C)NC(=O)CCC1CC(OC(=O)NCCc2ccc(F)cc2)CC2(CCCC(COC(=O)NCCc3ccccc3OC)O2)O1 (stereo not given in full) -0.487
CON=C(C)CCN1CCCCc2nc(C)c(C)cc21 -0.78
CC(C)C(=O)N[C@H]1CCCN1C(=O)C=Cc1ccccc1 -0.898
C#CCCCON=C1C[C@@H](O)[C@@H](O)[C@@H]2[C@@H]3C(=O)N(C[C@@H]4CCCO4)C(=O)[C@@H]3CC[C@@H]12 0.802
COc1ccc(COC(=O)NN=C2C[C@@H](O)[C@@H](O)[C@@H]3[C@@H]4C(=O)N(C5CCCCC5)C(=O)[C@@H]4CC[C@@H]23)cc1 -0.437
CCOC(=O)[C@H](CC(C)C)NC(=O)CCC1CC(OC(=O)NCc2ccc3c(c2)OCO3)CC2(CCCC(COC(=O)NCCc3ccc(Cl)cc3)O2)O1 (stereo not given in full) -0.294
CC(CCC(=O)OC[C@H]1O[C@H](C#Cc2ccccc2)C=C[C@@H]1Oc1ccc(C)cc1)=NO[C@@H](C)c1cc(-c2c(C)cc(C)cc2C)no1 0.213

Source: PubChem BioAssay
